HCV inhibitor: blocks hepatitis C virus; actives 3.4% (n = 340,000); Huh7.5.1 HCVcc-Cre infection, luciferase reporter, 44 h; AID 651820; Potency, µM (titrated, usually from 41.8 µM), without a hit: top-dose activity change, negative = inhibition, usual class: inhibitors; note: % is set by controls: 0 for no effect and ±100 for the full control effect
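Infectious HCVcc-Cre (~0.5 moi) was added to cells just after compound, with cells seeded 4 h earlier at 1,000 per well. Luciferase activity after 44 h culture reported infection; substrate was incubated 15 min at room temperature before reading.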
Pf growth 96h: P. falciparum growth inhibition at 96 hour, primary screen for plastid delayed-death inhibitors; actives 6.9% (n = 320,000); P. falciparum luciferase reporter growth, 96 h; Potency, µM (highest dose often 28.7 µM), without a hit: top-dose activity change, negative = inhibition, most hits filed as inhibitors; note: % is set by controls: 0 for no effect and ±100 for the full control effect
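Two parasite generations (96 h, 37 C, 5% CO2) of compound exposure in infected erythrocytes (0.05% parasitemia, 2% hematocrit). Luciferase-reporter P. falciparum; decreased luminescence indicates inhibited growth, aimed at apicoplast-acting delayed death.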
Vaccinia mCherry: inhibitors of vaccinia virus infection (mCherry reporter signal); Vaccinia virus mCherry reporter infection, fluorescence; Potency, µM (doses to about 36.5 µM), inactives show at the top dose activity change, negative = inhibition, hits mostly inhibitors; actives 0.63% (n = 310,000); calls by dose curve; tested in A549 cells; note: % is set by controls: 0 for no effect and ±100 for the full control effect; nearly all actives have a fitted effect of over 35% in size
Pf growth 48h: P. falciparum growth inhibition at 48 hours (one generation) | actives 5.9% (n = 310,000) | Potency, µM (highest dose often 28.7 µM), without a hit: top-dose activity change, negative = inhibition, most hits filed as inhibitors | AID 504832 | P. falciparum luciferase growth in erythrocytes, 48 h; note: % is set by controls: 0 for no effect and ±100 for the full control effect
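A one-generation exposure of luciferase-tagged malaria parasites in RPMI 1640/Albumax erythrocyte culture, 37 C and 5% CO2. Inhibition is inferred from decreased luminescence after adding detection reagent.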
NS1 function inh: influenza NS1 inhibition. Potency, µM (series often up to 46.1 µM), inactives show at the highest dose activity, positive = more growth. actives 0.4% (n = 270,000); calls by dose curve; note: actives are rising curves; nearly all actives have a fitted effect of over 50% in size
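Recovery from NS1-induced slow growth read by OD600 in budding yeast switched to galactose assay medium (pH 6.0, -URA) at 1:100 dilution. Compound 23 nl per well; the matching strain lacking NS1 serves as control.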
VACV Venus inh: vaccinia inhibition (Venus reporter) | Vaccinia virus Venus reporter expression, fluorescence | Potency, µM (highest dose often 36.5 µM), without a hit: top-dose activity change, negative = inhibition, usual class: inhibitors | actives 0.46% (n = 330,000) | AID 720580; calls by dose curve; tested in A549 cells; note: % is set by controls: 0 for no effect and ±100 for the full control effect; nearly all actives have a fitted effect of over 30% in size
Active calls of the source: *; [ ] = another dose, or the depositor's remark. An excerpt weighted towards active compounds, which were near 11% of everything screened. Unless noted, calls come from the whole dose curve; as a rule, active = well fitted inhibition curve with a large enough effect; inconclusive = small, poorly fitted or top-dose-only effect, or another doubt; inactive = no such curve, though single readings can be large or run the other way. Potency is the fitted concentration of half-maximal effect.

How did Cc1oc(CSCC2CCCO2)cc1C(=O)O (stereo not drawn) do in these assays?
HCV inhibitor: 12%; Pf growth 48h: 21%; NS1 function inh: 6%; VACV Venus inh: -9%

How did S=C1NC[C@H](c2ccccc2)N1CC1CCCCC1 do in these assays?
HCV inhibitor: inconclusive; Pf growth 96h: 8.3µM*; Vaccinia mCherry: inactive; Pf growth 48h: inconclusive; NS1 function inh: 1%; VACV Venus inh: -12%

What do the screens show for `O=C(Nc1cccc(Cl)c1)OC1CN2CCC1CC2` (stereo not drawn)?
HCV inhibitor: inconclusive; Pf growth 96h: 1.9µM*; Pf growth 48h: 2.9µM*; NS1 function inh: 2%

Results for Cn1cc(S(=O)(=O)N2CCCCCC2)cc1C(=O)NCc1ccccc1Cl ?
Vaccinia mCherry: -16%; VACV Venus inh: -12%

How did N#CCSc1nnc(-c2ccc3c(c2)OCO3)o1 do in these assays?
HCV inhibitor: 18%; Pf growth 96h: 39%; Vaccinia mCherry: 11µM*; Pf growth 48h: 10%; NS1 function inh: -1%; VACV Venus inh: inconclusive

How did CCOC(=O)C1=C(COC(=O)COc2ccc(C#N)cc2)NC(=O)NC1C (stereo not drawn) do in these assays?
HCV inhibitor: 29%; Pf growth 96h: 0%; Vaccinia mCherry: -11%; Pf growth 48h: 11%; NS1 function inh: -2%; VACV Venus inh: -4%

What do the screens show for `COc1ccc(-n2nnnc2C2CCN(S(=O)(=O)c3cccc(Cl)c3C)CC2)cc1`?
Vaccinia mCherry: -8%; VACV Venus inh: -17%

What do the screens show for `Cc1cccc2c1-c1sc(C(=O)Nc3cccnc3)cc1CO2`?
HCV inhibitor: 22µM*; Pf growth 96h: -5%; Pf growth 48h: inconclusive; NS1 function inh: -11%

What do the screens show for `CCOC(=O)c1c(C)nn(-c2ccc(NC(=O)c3cccs3)cc2)c1C`?
HCV inhibitor: inconclusive; Pf growth 96h: 3.3µM*; Vaccinia mCherry: inactive; Pf growth 48h: 15µM*; NS1 function inh: -17%; VACV Venus inh: -12%

What do the screens show for `CCOC(=O)c1ccc(N2C(=O)c3n[nH]c(-c4ccco4)c3C2c2ccc([N+](=O)[O-])cc2)cc1` (stereo not drawn)?
HCV inhibitor: 14µM*; Pf growth 96h: 20%; Vaccinia mCherry: inconclusive; Pf growth 48h: inconclusive; NS1 function inh: 21%; VACV Venus inh: inconclusive

Results for COc1ccccc1NC(=O)C(=O)NCCC1CCCCN1S(=O)(=O)c1cccs1 (stereo not drawn) ?
HCV inhibitor: inconclusive; Pf growth 96h: inconclusive; Vaccinia mCherry: inactive; Pf growth 48h: inconclusive; VACV Venus inh: -19%

What do the screens show for `Cc1cc2nc(N(Cc3cccnc3)C(=O)c3ccc(Cl)s3)sc2cc1C`?
Vaccinia mCherry: -13%[7.34 µM]; VACV Venus inh: -9%[7.34 µM]

What do the screens show for `Oc1cc2c(cc1CN1CCN(c3ccc(F)cc3)CC1)OCO2`?
HCV inhibitor: 9%; Pf growth 96h: 0%; Vaccinia mCherry: inconclusive; Pf growth 48h: inconclusive; NS1 function inh: -4%; VACV Venus inh: -27%

Results for O=[N+]([O-])c1cccc(OCC(O)CN2CCN(S(=O)(=O)c3cc(Cl)ccc3Cl)CC2)c1 (stereo not drawn) ?
HCV inhibitor: -29%; Pf growth 96h: 10µM*; Vaccinia mCherry: inconclusive; Pf growth 48h: inconclusive; NS1 function inh: -14%; VACV Venus inh: -3%

How did O=C(O)c1ccc(CSc2nnc(COc3ccc(Cl)cc3Cl)o2)cc1 do in these assays?
HCV inhibitor: 1%; Pf growth 96h: 2.6µM*; Vaccinia mCherry: -20%; NS1 function inh: -56%; VACV Venus inh: -1%

How did CCSc1nc2ccccc2c(OCc2ccccc2Cl)c1C(=O)OC do in these assays?
Vaccinia mCherry: -11%; VACV Venus inh: 0%

What do the screens show for `CCN1CCc2c(C#N)c(N3CCCCC3)nc(NCc3ccccc3)c2C1`?
HCV inhibitor: -20%; Pf growth 96h: 2.6µM*; Pf growth 48h: inconclusive; NS1 function inh: -12%

Results for O=C(c1ccccc1)N1CCN(C(=O)c2nn3c(C(F)(F)F)cc(-c4ccco4)nc3c2Br)CC1 ?
HCV inhibitor: inconclusive; Pf growth 96h: 0%; Vaccinia mCherry: 0%; Pf growth 48h: 10µM*; NS1 function inh: 3%; VACV Venus inh: -12%

How did CCc1c(C#N)c(SCCC(=O)Nc2ccc(F)cc2)nc2c1C(=O)CC(C)(C)C2 do in these assays?
HCV inhibitor: 11µM*; Pf growth 48h: inconclusive; NS1 function inh: -4%; VACV Venus inh: inconclusive

Results for CCCCc1ccc(C(=O)Nc2ccc3nc(N(CC)CC)cc(C)c3c2)cc1 ?
Vaccinia mCherry: -16%; VACV Venus inh: -19%

Results for COc1ccc2sc(-c3ccccc3OC)c(-c3ccc4c(c3)OCCO4)c2c1 ?
HCV inhibitor: inconclusive; Pf growth 96h: 2.6µM*; Vaccinia mCherry: inactive; Pf growth 48h: 10µM*; VACV Venus inh: -4%

How did O=C1CCCC(O)=C1Sc1ccccc1C(=O)O do in these assays?
HCV inhibitor: 16%; Pf growth 96h: -18%; Pf growth 48h: 33%; NS1 function inh: -2%

How did COC(=O)c1cccnc1-n1c(=O)c2cccnc2n(CC(=O)Nc2c(C)cc(C)cc2C)c1=O do in these assays?
Vaccinia mCherry: 6%; VACV Venus inh: 0%

Results for Cc1cc(C)c(CN2CCC(CO)(CCOc3ccccc3)CC2)cc1C ?
HCV inhibitor: inconclusive; Pf growth 96h: 0%; Vaccinia mCherry: -8%; Pf growth 48h: 6.6µM*; NS1 function inh: 0%; VACV Venus inh: -21%

What do the screens show for `CN(C)c1nc(NCc2ccccc2)nc(N/N=C/c2ccc(Br)cc2)n1`?
HCV inhibitor: 6%; Pf growth 96h: inconclusive; Vaccinia mCherry: inactive; Pf growth 48h: 13µM*; NS1 function inh: 7%; VACV Venus inh: -14%

What do the screens show for `CC(C)(C)OC(=O)N/N=C\c1ccc(OC(=O)c2cccs2)cc1`?
HCV inhibitor: 19%; Pf growth 96h: 12µM*; Vaccinia mCherry: -11%; Pf growth 48h: 3%; NS1 function inh: -24%; VACV Venus inh: -11%

Results for CCCNC(=O)c1ccc(COc2ccc(Cl)cc2)o1 ?
HCV inhibitor: -17%; Pf growth 96h: inconclusive; Pf growth 48h: 8%; NS1 function inh: -52%

How did CCCN(c1ccc(OCC)cc1)S(=O)(=O)c1ccc2c(c1)CCN2C(=O)CCC(=O)O do in these assays?
Pf growth 96h: -39%; Vaccinia mCherry: -11%; Pf growth 48h: inconclusive; NS1 function inh: -6%; VACV Venus inh: -5%

Screening results: PubChem, National Center for Advancing Translational Sciences (NCATS)
